# Source: PubChem (National Center for Advancing Translational Sciences (NCATS))
# Shown are actives, neighbours in structure and some others; about 17% of the full set was active somewhere.
# ATXN2 expr inh = reduces ATXN2 reporter expression in HEK-293 cells; HEK-293 ATXN2-luciferase reporter, luminescence, 24 h; Potency, µM (top dose mostly 57 µM), for the others: top-dose activity change, negative = inhibition, most hits filed as inhibitors; 360,000 tested, 0.72% active; AID 1745845; further: on the % scale 0 is the no-effect control and ±100 the full control effect; nearly all actives have a fitted effect of over 55% in size
#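 qHTS (up to 57 uM final) was run with 24 h compound exposure of reporter cells at 37 °C. Each well was multiplexed: SteadyGlo luminescence measured ATXN2-luciferase expression after a fluorogenic Gly-Phe-AFC viability readout (25 uM final).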
# ATXN viability = reduces viability in counter-screen for ATXN expression inhibitors | AID 651635 | 400,000 tested, 0.49% active | S2 cells (HEK-293 line with an ATXN2-luciferase reporter) viability, CellTiter-Fluor protease fluorescence, 24 h | Potency, µM (titrated, usually from 56.7 µM), most hits filed as cytotoxic; further: nearly all actives have a fitted effect of over 40% in size
# TGFb inhibitor = blocks TGF-b signaling; Potency, µM (series often up to 46.1 µM), without a hit: top-dose activity, negative = inhibition, usual class: inhibitors; AID 588855; HepG2 CAGA-GFP TGF-b/SMAD3 reporter, GFP fluorescence, 18 h; TGF-beta stimulated, 500 pg/mL final; 410,000 tested, 1.2% active; further: on the % scale 0 is the no-effect control and ±100 the full control effect; nearly all actives have a fitted effect of over 65% in size
#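 HEPG2 CAGA-GFP, 1000 cells/well; 2 h settle, 37 C; cpd via pin tool; TGF-b 500 pg/mL final; 18 h, 37 C; GFP imaging ex488/em500-530; %Activity normalised to -TGF-b and +DMSO controls; CRC fit, curve class.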
# HepG2 tox = kills HepG2 cells in TGF-b inhibitor counter-screen; Potency, µM (highest dose often 46.1 µM), for the others: at the highest dose activity change, negative = cytotoxicity, most hits filed as cytotoxic; HepG2 CAGA-GFP viability, ATP luminescence, 18 h; 410,000 tested, 0.76% active
#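 HepG2 CAGA-GFP cells (1000/well, DMEM with 1% FBS) received compound, then TGF-beta at 500 pg/mL final, and were incubated 18 hours at 37 degrees C. Viability was read by CellTiter-Glo luminescence. Media-only wells were set as complete cell-killing and DMSO as no toxicity.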
# TDP1 cell noCPT = qHTS for Inhibitors of human tyrosyl-DNA phosphodiesterase 1 (TDP1): qHTS in cells in absence of CPT; DT40 Tdp1-/- hTDP1 cells, no CPT, ATP luminescence, 48 h; Potency, µM (highest dose often 46.2 µM), for inactives: at the top dose activity change, negative = growth inhibition, actives largely listed as inhibitors; 420,000 tested, 15% active; further: on the % scale 0 is the no-effect control and ±100 the full control effect; nearly all actives have a fitted effect of over 55% in size
#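 Chicken DT40 Tdp1-/- cells stably complemented with human TDP1 were seeded at 400 cells/well with DMSO in place of 20 nM camptothecin. After compound pinning, cells grew at least 48 hr at 37 °C; viability read by CellTiter-Glo luminescence.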
# TDP1 cell CPT = DT40-hTDP1 cell growth loss with CPT | Potency, µM (series often up to 46.2 µM), for inactives: at the highest dose activity change, negative = growth inhibition, most hits filed as inhibitors | 420,000 tested, 12% active | chicken DT40 Tdp1-/-;hTDP1 cells + 20 nM CPT, ATP luminescence, 48 h; further: on the % scale 0 is the no-effect control and ±100 the full control effect; nearly all actives have a fitted effect of over 55% in size
#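 Cell growth measured by CellTiter-Glo luminescence after a minimum 48 h, 37 C compound exposure with 20 nM CPT in Tdp1-knockout DT40 cells stably expressing hTDP1, seeded 400/well; qHTS titration format.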
# Starred values were filed as active, the others as inactive; i = inactive; ? = inconclusive; . = no result given. The call rests on the fitted dose curve; in most records, active means well fitted curve in the direction sought with a large enough effect; inconclusive means small, poorly fitted or top-dose-only effect, or another doubt; inactive means no such curve, though single readings can be large; an effect the other way counts as inactive or inconclusive. Potency means the concentration at half of the fitted maximal effect.
SMILES,ATXN2 expr inh,ATXN viability,TGFb inhibitor,HepG2 tox,TDP1 cell noCPT,TDP1 cell CPT
COc1ccc(NC(=O)CCCNC(=O)c2ccc(Cl)cc2)cc1OC,2%,i,-10%,-3%,3%,0%
Cc1nc2c(C(=O)N3CCCC3)cnn2c(C)c1Cc1c(F)cccc1Cl,8%,i,6%,-1%,-26%,-36%
CCCOC(=O)c1cccc(Nc2nc(-c3cccnc3)nc3ccccc23)c1,?,.,18µM*,16µM*,3.3µM*,9.2µM*
CCC(C)NC(=O)CSc1nc2cc(S(=O)(=O)N3CCOCC3)ccc2n1CC (stereo not given),-3%,i,1%,0%,9%,5%
CC(C)Cn1c(/C=N/Nc2nc3ccccc3[nH]2)nc2ccccc21,4.5µM*,?,?,-18%,3.3µM*,3.7µM*
O=C(CN1CCN(C(=O)c2ccco2)CC1)Nc1cc(C(F)(F)F)ccc1Cl,-12%,i,2%,16%,23µM*,?
COc1ccc(-c2cn3c(n2)sc2cc(C(=O)Nc4ccc(C)c(C)c4)ccc23)cc1,.,.,-2%,2%,?,-28%
CCc1cccc(CC)c1NC(=O)CSc1nc2ccc(N3C(=O)C4C5C=CC(C5)C4C3=O)cc2s1 (stereo not given),-20%,i,?,-10%,18µM*,21µM*
CCOc1ccccc1NC(=O)C1CCCN(c2c(CC)c(C)nc3ncnn23)C1 (stereo not given),-20%,i,-15%,-1%,21µM*,21µM*
CCc1ccc(-c2cc(C)no2)cc1S(=O)(=O)N1CCN(c2cccc(C)c2C)CC1,-5%,i,-2%,-13%,?,23µM*
Cc1cc(NC(=O)c2cc(-c3ccncc3)nc3c(C)cccc23)no1,-18%,i,2%,-19%,2.9µM*,4.1µM*
O=c1[nH]cnc2c1ncn2[C@@H]1O[C@H](CO)[C@@H](O)[C@H]1O,10%,?,10%,27%,17%,-9%
COc1ccc2[nH]c(=O)c(CN(Cc3nnnn3Cc3ccccc3)CC3CCCO3)cc2c1 (stereo not given),-2%,i,1%,-12%,?,12µM*
COC(=O)C1=CN(c2ccc(Oc3ccccc3)cc2)C(N)=C(C#N)C1c1cccc(F)c1 (stereo not given),.,.,.,.,8.2µM*,?
Cc1ccc(CNC(=O)CCC2CCCN(Cc3c(C)nn(C(C)C)c3C)C2)o1 (stereo not given),.,i,1%,7%,-23%,-10%
Cc1cc(Nc2ccccc2C)n2nc(Cc3ccc(Cl)cc3)nc2n1,-27%,i,-14%,-7%,?,?
Cc1ccc(S(=O)(=O)N(C)c2ccc(C(=O)Nc3ccccc3C(=O)N3CCOCC3)cc2)cc1,5%,i,-2%,32%,?,-16%
CCN(CC)CCN(C(=O)c1ccc2c(c1)OCCO2)c1nc2cc(C)cc(C)c2s1,-21%,?,2%,-49%,?,15µM*
CCOC(=O)c1cc(C)n(CC2CCC(C(=O)Nc3cccc(Cl)c3)CC2)c1C (stereo not given),.,.,?,-44%,16µM*,?
CN(C)c1ccc(CC(=O)N2CCCCC2c2cc(C(=O)Nc3cccc(C#N)c3)no2)cc1 (stereo not given),-23%,i,-12%,-33%,23µM*,?
Cc1ccc(CNC(=O)c2ccc(Cn3c(=O)c4ccccc4n(CC(=O)Nc4c(C)cc(C)cc4C)c3=O)cc2)cc1,1%,?,1%,-13%,4.6µM*,6.5µM*
O=C(Nc1nnc([C@@H]2C[C@H](O)[C@@H](CO)O2)s1)c1cccc(C(F)(F)F)c1,14%,i,5%,4%,9%,-1%
COc1ccc(Cl)cc1NC(=O)N1CCN(S(=O)(=O)c2ccc3c(ccn3C)c2)CC1,-19%,i,0%,-14%,.,.
CCOC(=O)c1[nH]c(COC(=O)C2CC(=O)N(Cc3ccccc3)C2)c(C(=O)OCC)c1C (stereo not given),9%,i,23%,23%,-13%,-6%
CN(C)c1nc(NCc2ccccc2)nc(N/N=C/c2ccc(Cl)cc2Cl)n1,73%,.,23%,-7%,?,23µM*
SMILES,ATXN2 expr inh,ATXN viability,TGFb inhibitor,HepG2 tox,TDP1 cell noCPT,TDP1 cell CPT
CC(C)N1CCc2c(sc(NC(=O)c3ccc4ccccc4c3)c2C(N)=O)C1,-23%,i,7%,11µM*,?,15µM*
CSc1ccccc1OCc1cc(C(=O)N(C)Cc2nonc2C)no1,39%,i,-16%,-10%,?,?
Cc1ccc(C)c(NC(=S)c2ccccn2)c1,26%,i,-6%,-38%,18µM*,18µM*
CN1CCc2nc(SCc3ccc(Cl)cc3)c(C#N)c(-c3cccs3)c2C1,?,?,?,-106%,?,16µM*
CC(C)CCNC(=O)Cn1c(-c2cccs2)cc2cc(F)ccc21,-10%,i,4%,-11%,-22%,-25%
CC(C)(C)n1ncc2c(=O)n(CC(=O)NCc3ccc(F)cc3)cnc21,-28%,i,20%,1%,8.2µM*,6.5µM*
C/C(=N\NC(=O)CNc1ccccc1)c1ccccc1,2%,i,5%,6%,2%,1%
CCCCN(C)S(=O)(=O)c1ccc(C(=O)Nc2nnc(-c3ccco3)o2)cc1,?,i,-10%,-1%,6.5µM*,7.3µM*
CC(C)(C)[C@H]1CCC(=O)N([C@H](CSc2ccc(Br)cc2)Cc2ccccc2)CC1,-3%,i,36%,-45%,14µM*,18µM*
Cc1cc(C)c2c(CC(=O)Nc3cc(C(F)(F)F)ccc3Cl)coc2c1,12%,i,0%,-1%,?,-19%
N#Cc1nc(-c2ccc(COc3ccc(Cl)cc3)o2)oc1N1CCN(c2ccccc2)CC1,10%,i,-8%,-3%,-2%,0%
Nc1nc(SCC(=O)NC2CCCc3ccccc32)n[nH]1 (stereo not given),-3%,i,-10%,14%,-14%,5%
COc1ccc(-c2cc3nc(C4CCN(C(=O)OC(C)(C)C)CC4)c(C(=O)O)cn3n2)cc1,-4%,i,16%,-34%,?,?
Cc1cccc2cc(/C=C3\N=C(c4ccccc4)OC3=O)c(N3CCOCC3)nc12,-4%,i,?,-1%,23µM*,?
